BAZ2B inh – blocks human BAZ2B; Q9UIF8; AlphaScreen BAZ2B-H3K14Ac peptide displacement; Potency, µM (doses to about 114 µM), inactives show at the top dose activity change, negative = inhibition, actives largely listed as inhibitors; hit rate 4.4% among 360,000; further: on the % scale 0 is the no-effect control and ±100 the full control effect; nearly all actives have a fitted effect of over 60% in size
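In this displacement format the biotinylated H3(5-23) peptide acetylated at Lys14 serves as ligand at 50 nM, with BAZ2B at 50 nM in PBS pH 7.4 containing 0.01% Tween-20. Donor and acceptor beads are 10 ug/mL final.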
Sfp PPTase inh – inhibitors of Bacillus subtilis Sfp phosphopantetheinyl transferase. Biochemical Sfp PPTase activity, qHTS. hit rate 3.5% among 310,000. Potency, µM, for inactives: largest response in the series, negative = inhibition, most hits filed as inhibitors;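 further: the enzyme is Sfp with the accession as filed and its product quenches rhodamine fluorescence; 0% = enzyme reaction without inhibitor and -100% = no enzyme wells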
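Sfp 15 nM + cpd, 15 min RT; start w/ rhodamine-CoA 5 uM, BHQ-2-YbbR 12.5 uM (final); 50 mM Hepes pH 7.6, 10 mM MgCl2, 0.01% NP-40, 0.01% BSA; read 525/598 nm at 0 and 30 min.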
TDP1 block – inhibitors of human tyrosyl-DNA phosphodiesterase TDP1; recombinant TDP1, AlphaScreen DNA substrate cleavage; Potency, µM (titrated, usually from 130 µM), without a hit: at the top dose activity change, negative = inhibition, hits mostly inhibitors; hit rate 0.28% among 350,000; AID 485290; further: on the % scale 0 is the no-effect control and ±100 the full control effect; nearly all actives have a fitted effect of over 40% in size
Target sequence (Q9NUW8 whole entry, looked up): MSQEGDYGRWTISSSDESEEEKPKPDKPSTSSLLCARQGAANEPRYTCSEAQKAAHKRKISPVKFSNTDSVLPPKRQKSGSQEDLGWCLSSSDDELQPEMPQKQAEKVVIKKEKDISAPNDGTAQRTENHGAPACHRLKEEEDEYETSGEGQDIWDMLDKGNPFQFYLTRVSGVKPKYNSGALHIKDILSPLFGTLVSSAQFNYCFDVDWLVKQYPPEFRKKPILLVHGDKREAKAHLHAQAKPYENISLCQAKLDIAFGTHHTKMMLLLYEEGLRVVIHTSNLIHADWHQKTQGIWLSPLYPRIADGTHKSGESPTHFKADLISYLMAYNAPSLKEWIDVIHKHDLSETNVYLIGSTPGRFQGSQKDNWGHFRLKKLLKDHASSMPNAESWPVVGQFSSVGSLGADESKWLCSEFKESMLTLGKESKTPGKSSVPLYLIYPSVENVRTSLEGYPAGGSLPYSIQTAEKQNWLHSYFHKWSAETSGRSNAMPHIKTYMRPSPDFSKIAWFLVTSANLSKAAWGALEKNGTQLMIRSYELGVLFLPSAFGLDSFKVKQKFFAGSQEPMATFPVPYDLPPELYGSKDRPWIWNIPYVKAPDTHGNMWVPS
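AlphaScreen read-out: signal falls as enzyme removes the 3' tyrosine-FITC from a 5'-biotinylated DNA oligo (15 nM, 5 min, RT). Enzyme was E. coli-made recombinant Tdp1 at 1 nM, exposed to compound for 15 min beforehand; beads 10 ug/ml, 10 min.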
HP1b binding inh – HP1-beta chromodomain-methylated histone interaction inhibition | P83916 | AlphaScreen HP1-beta / biotin-H3K9me3 peptide binding | Potency, µM (series often up to 114 µM), inactives show at the top dose activity change, negative = inhibition, usual class: inhibitors | hit rate 0.56% among 390,000; further: nearly all actives have a fitted effect of over 70% in size
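Compound inhibition of the preformed complex between 50 nM HP1-beta and 50 nM biotinylated H3K9me3 peptide was read by AlphaScreen. Buffer was PBS pH 7.4 with 0.01% Tween-20. Incubations ran 30 min at room temperature, with 10 ug/mL donor/acceptor beads.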
JMJD2A Tudor – inhibitors of human JMJD2A Tudor domain | O75164 | AlphaScreen JMJD2A-Tudor / H3K4me3 peptide binding | Potency, µM (series often up to 114 µM), for inactives: at the highest dose activity change, negative = inhibition, most hits filed as inhibitors | hit rate 4.4% among 390,000 | AID 504339; further: on the % scale 0 is the no-effect control and ±100 the full control effect; nearly all actives have a fitted effect of over 50% in size
G9a inh – blocks human histone lysine methyltransferase G9a; Potency, µM (titrated, usually from 102 µM), for the others: top-dose activity, negative = inhibition, usual class: inhibitors; G9a H3K9 monomethylation, AlphaScreen, 2 h; hit rate 8.8% among 350,000; AID 504332; further: on the % scale 0 is the no-effect control and ±100 the full control effect; nearly all actives have a fitted effect of over 75% in size
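AlphaScreen read-out: biotin-H3K9 peptide (500 nM) methylation by 20 nM enzyme with 20 uM SAM, 2 h at room temperature after 15 min compound preincubation; anti-monomethyl H3K9 antibody plus donor/acceptor beads, 10 min dark.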
* marks the source's active call; other numbers are inactive results; u = inconclusive; x = no result shown; [ ] = remark or other dose. Hits are enriched below; roughly 12% of the tested compounds scored in any of these assays. The call rests on the fitted dose curve; in most records, active means well fitted curve in the direction sought with a large enough effect; inconclusive means small, poorly fitted or top-dose-only effect, or another doubt; inactive means no such curve, though single readings can be large; an effect the other way counts as inactive or inconclusive. Potency means the concentration at half of the fitted maximal effect.

SMILES	BAZ2B inh	Sfp PPTase inh	TDP1 block	HP1b binding inh	JMJD2A Tudor	G9a inh
Cc1noc(C)c1C(=O)N1CCC2(CCCN(c3ccccn3)C2)CC1	x	6%	x	x	x	-4%[12.7 µM]
COC(=O)CCCC1=CC2=CC(=O)C(C)(OC(=O)c3ccc(Cl)nc3)C(=O)C2=CO1 (configuration not stated)	x	28%	-3%	x	x	x
O=C(NCc1ccco1)c1sc(=S)n2c1[nH]c(=O)c1ccccc12	u	45µM*	1%	u	50µM*	22µM*
COc1ccc(/C=C2\Oc3ccccc3C2=O)cc1	x	x	0%	39%	-1%	x
CCOC(=O)[C@@H]1[C@H]2COc3ccccc3[C@@H]2N2C(=O)N(c3ccc(C)cc3)C(=O)[C@]12C	-27%	7%	x	34%	-19%	13%
O=C(O)/C=C\c1ccc(O)c(O)c1	x	35µM*	-5%[56.1 µM]	x	x	2.5µM*
CCOC(=O)C(Cc1ccccc1)C(=O)Nc1ccc(NC(=O)C(Cc2ccccc2)C(=O)OCC)cc1 (configuration not stated)	-3%	-5%	2%	37%	-1%	-33%[59 µM]
Cn1cc2cc([N+](=O)[O-])ccc2n1	-11%	-1%	-2%	19%	-9%	-8%
Fc1cccc(CN2CCSCC2)c1	50µM*	-18%	x	u	20µM*	25µM*
C[C@H](NC(=O)c1nc[nH]c1C(=O)OCc1ccccc1)c1ccccc1	4%	x	1%	63%	-9%	1%[0.501 µM]
COc1ccc(-c2nc3sc(CCNC(=O)Cc4ccccc4)c(C)n3n2)cc1	0%	x	-5%	31%	-24%	3.5µM*
CCOC(=S)SCc1cn2ccccc2n1	-22%	50µM*	7%	7%	-8%	u
CCC(=O)Nc1ccc(NC(=O)Cc2ccccc2)cn1	u	4%	2%	16%	-4%	56µM*
CN(C(=O)COC(=O)CN1C(=O)C2CC=CCC2C1=O)c1ccccc1 (configuration not stated)	8%	x	5%	26%	-5%	0%
O=C(O)C1CN(C(=O)c2cccc(Br)c2)C1	2%	21%	-3%	25%	-14%	x
Cc1ccc(C(C)C)cc1S(=O)(=O)NCc1ccccn1	6%	1%	4%	21%	7%	17%
COc1cc(/C=C2\SC(=N)N(c3ccc(F)cc3)C2=O)ccc1O	-20%	5%	3%	34%	-8%	-22%[59 µM]
O=C(Cn1cc(S(=O)(=O)c2ccccc2)c(=O)c2cc3c(cc21)OCO3)Nc1ccc(Cl)cc1	-21%	x	6%	18%	-18%	3%[59 µM]
COC(=O)c1ccc(C(=S)N2CCOCC2)cc1	0%	22µM*	-7%	u	-14%	u
O=C(O)c1ccc(/C=C/c2nc3sc4c(c3c(=O)[nH]2)CCC4)cc1	-2%	10%	50µM*	u	-8%	u
COc1cc(/C=C/C(=O)O)cc(S(=O)(=O)NCCCC(=O)O)c1OC	u	-15%	5%	26%	-26%	2%[59 µM]
Cc1ccc(S(=O)(=O)N2c3ccccc3NC(=O)CC2C)cc1 (configuration not stated)	8%	7%	3%	20%	-10%	20%[59 µM]
O=C(O)c1c[nH]c2cc(C(F)(F)F)ccc2c1=O	50µM*	2%	1%	14%	0%	39%[0.501 µM]
CC(C)(C)c1ccc(OCCn2ccccc2=O)cc1	3%	10%	-5%	17%	3.5µM*	5%
CC(=O)N1CC[C@@H]2CC(=O)C[C@@H](C)[C@@H]21	x	13%	2%[234 µM]	x	x	25%[135 µM]
SMILES	BAZ2B inh	Sfp PPTase inh	TDP1 block	HP1b binding inh	JMJD2A Tudor	G9a inh
Cc1c(CC(=O)O)c(=O)oc2c(C)c(OCc3ccccc3Br)ccc12	50µM*	2%	x	27%	u	-10%
O=C(COc1ccccc1Cl)NCCCNC(=O)c1cccnc1	2%	20%	9%	36%	-4%	-3%
COC(=O)c1c(-c2ccccc2)c[nH]c1C	u	5%	0%	4%	-6%	u
Cc1cccc(NC(=S)N/C(=N/S(=O)(=O)c2ccccc2)c2ccccc2)c1	-21%	u	-2%	-17%	-18%	u
O=C1/C(=C\c2ccc(-c3ccccc3[N+](=O)[O-])o2)C(c2ccccc2)=NN1c1ccccc1	6.3µM*	-2%	12%	7.9µM*	5.6µM*	4µM*
CCN(CC(=O)NCc1cccs1)C(=O)c1ccc(-c2ccc(F)cc2)o1	x	x	2%	2%	-34%	x
Cc1ccc(CN2C(=O)C(Cc3ccccc3)Nc3ncnc(N4CCN(c5ccccc5)CC4)c32)cc1 (configuration not stated)	-33%	x	4%	52%	-30%	7%[2.33 µM]
O=C(/C=C/c1ccco1)NCCc1ccccc1	-9%	-21%	-5%	1%	-17%	45µM*
Cc1ccc2cc(C#N)c(NCCCNC(=O)C3CCCO3)nc2c1 (configuration not stated)	0%	79µM*	-4%	42%	-2%	u
N#C/C(C(=O)Nc1ccc(Cl)cc1)=C(/S)Nc1ccccc1	20µM*	0.79µM*	x	u	20µM*	1.6µM*
N#Cc1nc(-c2ccccc2Cl)oc1NCc1ccco1	50µM*	-13%	8%	-30%	u	u
CCn1c(C)nc2cc(C(=O)N/N=C/c3ccc(O)c(O)c3O)ccc21	11µM*	2.2µM*	-3%	8.9µM*	6.3µM*	2µM*
CCCc1c(C)c2cccc(C)c2[nH]c1=O	2%	6%	2%	14%	-10%	-5%
COc1ccc(-n2nc(C(=O)NCCCN3CCOCC3)c3ccccc3c2=O)c(OC)c1	-24%	6%	1%	9%	56µM*	15%
CCOc1ccc(CN2CCc3nc(Nc4ccc(OC)cc4OC)ncc3C2)cc1	-37%	x	4%	-36%	50µM*	u
Cc1ccc(S(=O)(=O)NCC(=O)OC(C)C(=O)NCc2ccc3c(c2)OCO3)cc1 (configuration not stated)	x	x	x	25%	-5%	x
Cc1cc(/C=N/n2cnnc2)c(C)n1-c1ccc(OCc2ccccc2F)cc1	u	-17%	5%	u	56µM*	u
COc1ccc(C2c3c(N)nc(CCCc4ccccc4)nc3Oc3ccc4ccccc4c32)cc1OC (configuration not stated)	x	x	1%	x	u	x
COC(=O)c1ccccc1N1C(=O)[C@@H]2C(c3ccc(F)cc3)=NO[C@@H]2C1=O	x	11%	2%	42%	-6%	14%[59 µM]
Cc1sc2nc(CC(=O)N3CCCC3)[nH]c(=O)c2c1C	-1%	u	8%	-9%	1%	28µM*

Screens deposited in PubChem by National Center for Advancing Translational Sciences (NCATS).
